Key:
[1] = biological target: T1, Aspartate--tRNA(Asp/Asn) ligase (Mycobacterium tuberculosis (strain ATCC 25618 / H37Rv)) (UniProt P9WFW3); test: Assay for Asp RNA synthetase-1 from Mycobacterium tuberculosis; assay type: functional; parameters: scale not given: direction of the effect not stated beside the values; conditions: 30 µM; further: in the data most compounds retested in dose-response had high values
T1 sequence (whole entry): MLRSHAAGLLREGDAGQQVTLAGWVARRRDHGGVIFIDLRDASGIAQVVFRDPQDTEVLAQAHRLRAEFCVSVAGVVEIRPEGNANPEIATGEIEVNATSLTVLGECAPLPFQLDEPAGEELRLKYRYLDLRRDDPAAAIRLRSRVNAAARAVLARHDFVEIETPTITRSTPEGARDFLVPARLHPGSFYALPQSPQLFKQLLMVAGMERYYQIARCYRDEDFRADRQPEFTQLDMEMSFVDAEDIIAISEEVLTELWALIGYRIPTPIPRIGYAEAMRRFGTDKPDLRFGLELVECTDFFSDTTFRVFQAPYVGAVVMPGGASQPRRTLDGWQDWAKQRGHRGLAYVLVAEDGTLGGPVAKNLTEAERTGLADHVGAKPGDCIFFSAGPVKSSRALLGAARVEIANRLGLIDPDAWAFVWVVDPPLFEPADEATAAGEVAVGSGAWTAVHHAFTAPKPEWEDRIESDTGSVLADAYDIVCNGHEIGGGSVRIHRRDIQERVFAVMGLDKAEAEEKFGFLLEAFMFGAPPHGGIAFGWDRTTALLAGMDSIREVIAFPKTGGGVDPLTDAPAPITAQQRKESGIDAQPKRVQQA

[2] = biological target: Shiga toxin 2 (Escherichia coli O157:H7) (UniProt P09385+P09386); test: E. coli 0.157:H7 Shiga Toxin SOP - stx2 screening assay; assay type: functional; parameters: scale not given: direction of the effect not stated beside the values; conditions: 30 µM

Row | SMILES | Percent Effect [1] | Percent Effect [2]
1 | Cn1cc(CN2CC[C@H]3OCC[C@@H](C(=O)N4CCCCO4)[C@@H]3C2)cn1 | 2.85% | -10.1%
2 | Cc1nn(C)cc1CN(C)Cc1cc2c(cc1OC(F)F)OCO2 | 3.57% | -11.3%
3 | c1cc(C2CCCN2Cc2nnnn2C2CC2)cs1 (configuration not stated) | -4.43% | 5.22%
4 | O=C1CCSCC(C(=O)N2CCCC2)N1 (configuration not stated) | -3.45% | -6.39%
5 | CN1CCC(c2cccc(Cc3ccc(F)cc3)n2)CC1 | -0.194% | -29.1%
6 | Cc1ccc(CN2CC(C(=O)N3CCCC3)C3(CCOCC3)C2)s1 (configuration not stated) | 10.8% | -7.63%
7 | Cc1ccc(C2CSCCN2C(=O)C2=CCCC2)o1 (configuration not stated) | 6.9% | 5.19%
8 | COc1ccc(F)cc1C(C)NC(=O)Cn1ccc(=O)n(C)c1=O (configuration not stated) | 0.602% | -12.8%
9 | CCc1nc(C)c(C(=O)NCCNc2ncccn2)s1 | 0.562% | 30.3%
10 | Cc1ccc(-c2nc(CCNC(=O)NC3CCN(C)CC3)co2)cc1 | -3.19% | 3.52%
11 | COCCN1C[C@@H](C)[C@@]2(COCCN(C(=O)Cc3ccccc3)C2)C1 | 1.75% | -6.45%
12 | Cc1ccc(CC(=O)N2CCOC(c3nc(C)n[nH]3)C2)cn1 (configuration not stated) | 1.92% | 0.301%
13 | CCOc1ccccc1C1CCCN1 (configuration not stated) | 2.67% | -3.4%
14 | O=C(NCc1nn(-c2ccccc2)c2c1CCC2)NC1CC1 | 1.63% | 9.96%
15 | CCc1ncnc2c1CCN(Cc1ccc(OC)cc1)CC2 | -0.259% | -28%
16 | NCc1cnn(-c2ccccc2C(=O)NCCCn2ccnc2)c1 | 0.581% | 10.4%
17 | CN(C)CC1CN(Cc2cccc(C(=O)N(C)C)c2)CCO1 (configuration not stated) | -3.06% | -24.2%
18 | CCc1[nH]ncc1C(=O)N1CCCC(n2ccnc2C(C)C)C1 (configuration not stated) | 4.54% | 5.75%
19 | O=C(c1cccnc1-n1cncn1)N1CCc2ccccc2C1 | -3.76% | -9.55%
20 | COc1cc(N2C[C@@H]3COC[C@]3(COc3cccnc3)C2)ncn1 | -3.68% | -5.75%
21 | Cn1cc(C[C@H]2[C@H](O)CCN2CC2CC2)cn1 | -0.168% | 2.72%
22 | CC(NC(=O)c1nc(=O)[nH][nH]1)c1ccc(OCC2CC2)c(F)c1 (configuration not stated) | -2.07% | 5.49%
23 | CCc1nc(CN2CCCN(C(=O)C(C)n3cncn3)CC2)cs1 (configuration not stated) | -3.06% | 9.04%
24 | CCOc1cccc(NS(=O)(=O)c2cc(C)c(C(=O)O)s2)c1 | 1.62% | -10.3%
25 | O=C(O)C1(Cc2cc(-c3cccc(F)c3)no2)CCOCC1 | -1.59% | 9.34%
26 | O=c1[nH]c(CN(Cc2ccco2)C2CCCC2)nc2ccccc12 | -3.64% | -24.3%

Row | SMILES | Percent Effect [1] | Percent Effect [2]
27 | O=C(c1cccnc1)N1CCn2nnc(COc3cccnc3)c2C1 | 6.79% | -23.3%
28 | CC(=O)NCc1ccc(C(=O)N2CCCC2c2cnn(C)c2)o1 (configuration not stated) | 1.21% | 21.1%
29 | CCc1nc(C2CCCN2C(=O)C2=COCC2)no1 (configuration not stated) | -0.485% | -3.44%
30 | CCc1ccc(S(=O)(=O)Nc2cn(C)cc(Br)c2=O)cc1 | -3.18% | -8.3%
31 | O=C(COc1coc(CN2CCCCCC2)cc1=O)c1ccccc1 | -4.01% | -112%
32 | COc1ccccc1CC(=O)NS(=O)(=O)c1cncc(Br)c1 | -6.19% | 10.1%
33 | CCCn1ncc2c(C(=O)Nc3n[nH]c(SC)n3)cc(C3CC3)nc21 | -6.49% | -0.011%
34 | Cn1c(CN2CCN(CC3CC3)CC2)nnc1C1CCC1 | 8.05% | -37.5%
35 | c1cnnc(N2CCCC(NCc3ccc(-n4ccnc4)cc3)C2)c1 (configuration not stated) | -2.02% | 10.2%
36 | Cc1n[nH]cc1C(=O)N1CCCC(n2nnc3cc(F)ccc32)C1 (configuration not stated) | -7.43% | -9.56%
37 | CCn1nc(C)c2nc(C(C)C)nc(NCCCO)c21 | 3.48% | -3.03%
38 | COCc1nc(C(=O)N2CCCC2c2noc(C(C)C)n2)cs1 (configuration not stated) | 2.63% | -5.18%
39 | CCS(=O)(=O)Nc1ccn(Cc2cccc(Cl)c2)n1 | 4.7% | -12.9%
40 | CCc1nnc2n1CC(CNCc1ccncc1)CC2 (configuration not stated) | -3.51% | -13.5%
41 | O=C(NCC1CC1)C1CN(C(=O)c2cccs2)CC12CCOCC2 (configuration not stated) | 5.88% | 0.242%
42 | c1cnc2c(c1)cc([C@H]1CCCO1)n2CCN1CCCCC1 | -0.551% | -28.2%
43 | Cc1c(C(=O)NCC(C)C)nnn1-c1cccc2c1CCN(C)C2 | 0.928% | -7.34%
44 | CCc1cnc(N)nc1NCCN1CCCCC1 | 0.268% | -30.3%
45 | O=C(c1cccc2c1OCO2)N1CCCC1Cn1cccn1 (configuration not stated) | 3.69% | 29.5%
46 | COc1nn(C)c2c1CCCN(C(=O)c1ccccc1)C2 | -0.268% | -9.13%
47 | CC1=Nc2c(c(=O)[nH]n2C2CCOCC2)C(c2cccc(Br)c2)S1 (configuration not stated) | 0.0871% | 15%
48 | CC(C)c1ncc2c(n1)CN(Cc1nc(-c3ccoc3)no1)CC2 | 3.7% | -1.63%
49 | CC(C)c1cc(NC(=O)CN2CCc3cncnc3C2)on1 | 2.37% | 5.67%
50 | O=C(c1cccnc1)N1C[C@@H]2CC[C@H](C1)N(Cc1cccc(Cl)c1F)C2 | 9.03% | -10.5%
51 | Cc1cnn(CC2CCCCN2Cc2nnc(C3CC3)n2C)c1 (configuration not stated) | -3.3% | 1.19%

From ChEMBL document CHEMBL3988442, “University of Dundee, Small-Polar-MMV Screening Library” (2021)
